In all, about 370,000 compounds went through this assay and about 2,600 (0.7%) were called active. The sample holds actives, similar compounds and a random draw of the others, so the mix is not that of the screen.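 How the source made its calls: active means inhibition above a cutoff: mean of compounds within the control limits plus 3 SD of those (cut at about 17% in these data); inactive means the rest.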

The term inhibition denotes the drop in the measured response relative to a control, in per cent.

The target of the experiment is Sialate O-acetylesterase (Homo sapiens) (UniProt Q9HAT2). In words: blockers of sialate O-acetylesterase activity-probe labeling – biochemical, fluorescence polarization, FP-Rh probe, 1536-well HTS, primary screen (AID 1053197).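 Further: 0% = plate median of compound wells and 100% = probe without SIAE protein.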 Conditions: SIAE FP-Rh probe binding, at 9.66 µM, stronger effect = higher value. (In general: In fluorescence polarisation assays a small probe gives low polarisation when free and higher when bound to something large.)
Sialate O-acetylesterase (Homo sapiens), sequence (Q9HAT2 whole entry, looked up): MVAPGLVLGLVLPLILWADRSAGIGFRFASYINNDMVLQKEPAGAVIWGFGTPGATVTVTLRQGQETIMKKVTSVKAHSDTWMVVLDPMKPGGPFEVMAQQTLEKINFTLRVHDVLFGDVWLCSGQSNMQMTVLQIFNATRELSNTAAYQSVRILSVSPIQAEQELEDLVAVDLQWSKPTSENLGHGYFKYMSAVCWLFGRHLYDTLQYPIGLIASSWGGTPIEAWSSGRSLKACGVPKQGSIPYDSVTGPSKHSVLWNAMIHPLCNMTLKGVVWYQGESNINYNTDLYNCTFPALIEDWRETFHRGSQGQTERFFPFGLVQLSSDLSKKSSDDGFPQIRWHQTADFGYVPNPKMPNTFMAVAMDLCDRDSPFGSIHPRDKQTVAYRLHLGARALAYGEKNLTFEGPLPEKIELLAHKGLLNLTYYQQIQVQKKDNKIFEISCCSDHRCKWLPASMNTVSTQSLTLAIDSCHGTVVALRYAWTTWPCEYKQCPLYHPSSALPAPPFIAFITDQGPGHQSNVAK
Consider `CCOC(=O)CC1=CC(=O)Nc2ccccc2N1`, for which the inhibition was 2.76% (inactive).
Turning to `COc1ccc(C#CCNCc2ccc(OC)cc2OC)cc1`, the inhibition is 3.3% (inactive).
Next, `CCOC(=O)C1CSCCS(=O)(=O)N1Cc1ccc(Cl)cc1` (stereo unspecified): -6.12% (inactive); `CN(C(=O)COc1nnc(-c2cccs2)c(-c2cccs2)n1)c1ccccc1`: -4.55% (inactive); `Cc1ccc(-n2c(SCC(=O)Nc3ccc(S(=O)(=O)Nc4nccs4)cc3)nnc2-c2ccccn2)cc1`: -6.07% (inactive).
On to `O=C(c1ccccc1)c1ccc(-c2ccccc2C(=O)NC2CCCCN(Cc3ccc(Cl)cc3)C2=O)cc1` (stereo unspecified), for which the inhibition was 1.39% (inactive).
In the case of `Cc1cc(=O)[nH]c(SCC(=O)Nc2ccc(F)cc2F)n1`, the inhibition was -0.82% (inactive).
As for `Cc1cc(C(=O)NN=C/C=C/c2ccco2)n[nH]1`, the figure is 3.3% (inactive).
On to `COc1cc(/C=C/C(=O)n2cnc3ccccc32)cc(OC)c1OC`, for which the inhibition is -3.74% (inactive).
Take `Cc1ccc(-c2csc(NCCc3nc4cc(Cl)c(Cl)cc4n3CCOCCO)n2)cc1`: the inhibition is 1.85% (inactive).
As for `CC(=O)CSc1nnc(CSc2ncccn2)n1C1CCCCC1`, the figure is 23.7% (active); as for `CN(C)c1ccc(NC(=O)NC2CCCCN(Cc3ccc(Cl)cc3)C2=O)cc1` (stereo unspecified), 11.1% (inactive); as for `O=C(CCl)NC1CCCCN(Cc2cccc(C(F)(F)F)c2)C1=O` (stereo unspecified), 1.33% (inactive).
Next, `COC(=O)c1cc(S(=O)(=O)N2CCN(C(=O)C3CCCO3)CC2)cn1C` (stereo unspecified): -4.53% (inactive).
For `C=CCN(C)CC#Cc1ccccc1`, the inhibition is 1.7% (inactive).
In the case of `O=C(CSc1ccc(Cl)cc1)NC1CC1`, the inhibition was -0.71% (inactive).
Next, `CCOC(=O)CNC(=O)CSc1ccc2nnc(-c3cccnc3)n2n1`: 0.77% (inactive); `O=C(N/N=C1\CCSC1)c1cc(Cl)ccc1O`: 8.12% (inactive); `COc1ccc(/C=N/NC(=O)c2ccncc2)cc1CN1CCCc2ccccc21`: 18.8% (active).
Regarding `O=C(COC(=O)c1c(Cl)cccc1Cl)Nc1cccc(S(=O)(=O)NC2=NCCCCC2)c1`, the inhibition is -8.81% (inactive).
As for `CCOC(=O)C1=C(C)NC(SC)=NC1c1ccccc1` (stereo unspecified), the figure is 5.58% (inactive); as for `O=C(COc1ccc(Cl)cc1)NCCSc1ccccc1`, 0.9% (inactive).
As for `Cc1ccc2c(c1)C1CN(C)CCC1N2C(=S)Nc1ccc(Cl)cc1Cl` (stereo unspecified), the inhibition was -1.14% (inactive).
Regarding `COc1ccc(CSc2nnc(-c3cccc(C)c3)n2C)cc1`, the inhibition is 4.99% (inactive).
Regarding `COc1cccc(/C=N/Nc2cc(C)nc(-c3ccccc3O)n2)c1O`, the inhibition was 18.5% (active).
Regarding `S=C(Nc1ccc(Br)cc1)NC1CCN(Cc2ccccc2)CC1`, the inhibition was 17.1% (active).
As for `Cc1ccc2c(c1)C1CN(C)CCC1N2C(=S)Nc1ccc(OC(F)F)cc1` (stereo unspecified), the figure is 19% (active).
As to `CN(C)CC(=O)N[C@@H]1C[C@@H]2O[C@H](CO)CC[C@@H]2O[C@@H]1CCc1ccc(C#Cc2ccccc2)cc1`, the inhibition is 5.34% (inactive).
Next, `COc1ccc([C@H]2OC(=O)C[C@H]2C(=O)N2CCN(c3ccccc3F)CC2)cc1OC`: -5.68% (inactive).
On to `COc1ccc(S[C@]2(C(=O)N(C)C)CC(=O)N(c3ccc(OC)cc3)[C@@H]2c2ccc(OC)cc2)cc1`, for which the inhibition is -0.86% (inactive).
In the case of `Cc1ccc(-c2nc(C3CCCN(S(=O)(=O)c4ccc(Br)s4)C3)no2)cc1` (stereo unspecified), the inhibition was 3.3% (inactive).
With `CCn1c(=O)n2n(c1=O)[C@@]1(C=C3CCCC[C@H]32)N=C(NC(=O)c2ccccc2)N(Cc2ccccc2)[C@H]1Cc1ccccc1`, the inhibition was 7.65% (inactive).
With `CNS(=O)(=O)c1ccc(NC(=O)Nc2ccc3c(c2)OCO3)cc1`, the inhibition is -0.18% (inactive).
Regarding `CNS(=O)(=O)c1ccc2c(c1)[nH]c(=S)n2C`, the inhibition is 18.6% (active).
For the compound `CCCn1c(O)c(CN2CCCC(C)C2)c(C)c(C#N)c1=O` (stereo unspecified), the inhibition is 43.7% (active).
For the compound `COC(=O)C(C)Sc1ccc2nnc(-c3cccc(F)c3)n2n1` (stereo unspecified), the inhibition was 24.6% (active).
`COC(=O)c1cc(S(=O)(=O)N2CCN(c3ccccc3C)CC2)cn1C`: the inhibition was 2.1% (inactive).
`N#Cc1ccccc1OC[C@@H](O)CN1CCC(C(O)(c2ccccc2)c2ccccc2)CC1`: the inhibition was 3.53% (inactive).
Turning to `COCCCNC(=O)C[C@H]1C[C@@]2(C(=O)OC)C(=C[C@H](C(C)(C)C)O[C@@H]2C)N(Cc2ccc(Cl)cc2Cl)C1=O`, the inhibition is -5.63% (inactive).
As for `CC(C)CNC(=O)OCc1cn(Cc2ccc(F)cc2)nn1`, the figure is -8.33% (inactive); as for `CCCCNC(=O)C[C@H]1C(=O)N(Cc2ccc(OC)cc2)C2=CCCC[C@@]21C(=O)OCC`, -2.41% (inactive); as for `COc1ccc(Cn2cc(CN3[C@@H](CC(C)C)COc4cc(Br)ccc4S3(=O)=O)nn2)cc1`, 0.93% (inactive).
Next, `O=C(CSc1nc2ccccc2n1Cc1ccccc1Cl)N/N=C\c1c[nH]c2ccccc12`: -8.22% (inactive); `CC(C)CCNC(=O)C1CCCN(S(=O)(=O)c2ccc(F)cc2)C1` (stereo unspecified): 23.3% (active).
For the compound `COc1ccc(C(=O)OCCN2CCN(C3CN(Cc4cn(Cc5ccccc5F)nn4)S(=O)(=O)C3)CC2)cc1OC` (stereo unspecified), the inhibition was 3.42% (inactive).
With `CC(=O)OCCN1CCCC12CCC(c1ccccc1)CC2` (stereo unspecified), the inhibition was -7.94% (inactive).
In the case of `CC(=O)Nc1ccc(Nc2cc(C)nc(Nc3ccc(NC(C)=O)cc3)n2)cc1`, the inhibition is 19.1% (active).
As to `C=CS(=O)(=O)N(Cc1nnn(Cc2ccccc2)c1Br)[C@H](C(=O)OC)C(C)C`, the inhibition is 2.36% (inactive).
Next, `Oc1ccc(N=Cc2sc3ccccc3c2Cl)cc1`: 22.5% (active).
Take `S=C(Nc1ccc(Br)cc1Cl)NC1CCN(Cc2ccccc2)CC1`: the inhibition is 5.25% (inactive).
Consider `Cc1cccc(C)c1NC(=O)COC(=O)c1c(C)nn(-c2ccccc2)c1C`, for which the inhibition is 2.02% (inactive).
Turning to `CCOC(=O)N1CCN(C(=O)CSc2ccc(Cl)cc2)CC1`, the inhibition is 19% (active).
For `COc1ccc(CN2C(=O)N3Cc4cc(OC)ccc4C3CS2(=O)=O)cc1` (stereo unspecified), the inhibition is -3.42% (inactive).
With `CCCC[C@H]1C2CC(OC(=O)NCc3ccccc3)C(C2)[C@H]2CCCCN21` (stereo partly specified), the inhibition is -0.4% (inactive).
On to `Cc1[nH]c2ccccc2c1C(=O)CN1CC(C)CC(C)C1` (stereo unspecified), for which the inhibition is -1.61% (inactive).
On to `O=S1(=O)c2c(cccc2N2CC[C@H](O)C2)O[C@@H]2CCN1C2`, for which the inhibition is 6.21% (inactive).
Next, `COc1cc(NC(=O)C2CCCN(S(=O)(=O)c3ccc(C(C)(C)C)cc3)C2)cc(OC)c1` (stereo unspecified): -0.78% (inactive).
`Cc1cc2ccccc2n1CCNC(=O)COc1ccc2ccccc2c1`: the inhibition is 27.9% (active).
For `Oc1ccc2ccc3cccc[n+]3c2c1`, the inhibition was 17.1% (active).
As for `O=C(Cn1cncn1)N/N=C/c1c2ccccc2cc2ccccc12`, the figure is -1.87% (inactive); as for `COc1ccc(C2C(C(C)=O)=C(O)C(=O)N2CCc2c[nH]c3ccccc23)cc1` (stereo unspecified), 18.4% (active).
On to `Oc1ccc(N2CCN(C(=S)NCc3ccccc3)CC2)cc1`, for which the inhibition is 10.2% (inactive).
Turning to `O=[N+]([O-])c1cc([N+](=O)[O-])c2cccnc2c1O`, the inhibition is 0.23% (inactive).
For the compound `CNC(=S)N/N=C/c1cn(Cc2ccc(C)cc2)c2ccccc12`, the inhibition is 18.3% (active).
For `CCCCNC(=O)C[C@@H]1C(=O)N(CCc2ccc(Cl)cc2)C2=CCCC[C@]21C(=O)OCC`, the inhibition was -0.15% (inactive).
In the case of `O=[N+]([O-])c1ccccc1NCc1ccc(Cl)cc1`, the inhibition is 0.44% (inactive).
`CCOC(=O)[C@]12CCCC=C1N(CCCOC)C(=O)[C@@H]2CC(=O)N1CCOCC1`: the inhibition is -6.36% (inactive).
`COc1ccccc1C(=O)NC1CCCCN(C(C)C)C1=O` (stereo unspecified): the inhibition is 0.76% (inactive).
Take `CCC(c1ccc(NC(=O)OC(C)(C)C)cc1)c1cc(OC)cc(OC)c1` (stereo unspecified): the inhibition is -2.44% (inactive).
Turning to `O=C1CCN(C(=S)NCCc2ccccc2)CC1`, the inhibition was 17.5% (active).
As for `COc1ccc(CN2C/C(=C/c3ccccc3)N3C(=O)C[C@@H](c4ccccc4)N=C23)c(OC)c1`, the figure is 3.22% (inactive).
In the case of `Cc1ccc(C2=CCN(C)C(=O)N2c2ccc(Cl)cc2)cc1`, the inhibition was -0.37% (inactive).
As for `O=C(N1CCOCC1)N1CC[C@H]2[C@H](CCCN2Cc2ccc(F)cc2)C1`, the figure is 0.67% (inactive).
Consider `CCCC[C@H](C(=O)N(CC)c1ccccc1)[C@@H](O)c1ccc2ccccc2c1`, for which the inhibition was -0.99% (inactive).
Consider `Cc1ccc(Cn2cc(COC(=O)N(C)Cc3ccccc3)nn2)cc1`, for which the inhibition is 2.24% (inactive).
Regarding `CC(C)CNc1cccc2c1S(=O)(=O)N(Cc1cn(Cc3ccc(Cl)cc3)nn1)Cc1ccccc1O2`, the inhibition is 3.21% (inactive).
`Nn1c(SCC(=O)Nc2ccc(S(N)(=O)=O)cc2)nnc1-c1n[nH]c2c1CCC2`: the inhibition was -5.56% (inactive).
With `Cc1ccc(C2Nc3cccc4cccc(c34)N2)cc1`, the inhibition was 29.6% (active).
As for `Cc1cccc(N2C(=O)SC(SC(=Nc3ccccc3)Nc3ccccc3)C2=O)c1` (stereo unspecified), the inhibition was 18.1% (active).
Regarding `CCCCCCCCNS(=O)(=O)/C=C/c1cc(C)ccc1CNC(=O)OC(C)(C)C`, the inhibition is -1.33% (inactive).
As for `O=C(CSc1nc2ccccc2s1)N=Nc1c(O)[nH]c2ccccc12`, the figure is -11.1% (inactive).
Turning to `Cc1ccc2c(c1)C1CN(C)CCC1N2C(=O)c1ccccc1NS(=O)(=O)c1ccc(F)cc1C` (stereo unspecified), the inhibition was -4.94% (inactive).
On to `CC(C)CNS(=O)(=O)CC1NCCc2ccccc21` (stereo unspecified), for which the inhibition is -2.16% (inactive).
Consider `COc1ccc(NC(=O)CSc2ccc(-c3ccco3)nn2)c(OC)c1`, for which the inhibition is 4.03% (inactive).
As to `O=C(CSc1nnc(-c2ccccn2)n1-c1ccccc1)Nc1ccc2cn[nH]c2c1`, the inhibition was 1.79% (inactive).
Turning to `C=CCN1C(=O)[C@@H](CC(=O)NCCCCc2ccccc2)[C@]2(C(=O)OCC)CCCCC/C=C/12`, the inhibition is -2.6% (inactive).
